Outcome and inhibition data for 15 compounds are collected here from PubChem BioAssay.

Assay [1] relates to TRPC4 beta (transient receptor potential cation channel C4), mouse. Nature of the assay: activators of mouse TRPC4 channel, confirmation, cell-based, Fluo4 calcium, HEK293 TRPC4beta/mu-opioid, duplicates, 10 µM (AID 2426;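 active = fluorescence ratio normalized to control raised more than 50% in primary screen plus both repeat runs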). The following applies: Fluo4 calcium fluorescence, at 10 µM; hits give high values.
The test system of assay [2] is transient receptor potential cation channel C4 beta (TRPC4), mouse. Briefly: activators of mouse TRPC4 channel, confirmation, cell-based, second round, Fluo4, HEK293 TRPC4beta/mu-opioid, 1 µM (AID 2461;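 active = primary screen active and over 50% activation in each of two duplicate runs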). The following applies: Fluo4 calcium fluorescence, at 1 µM; hits give high values.
Assay [3] has as its system TRPC4 (transient receptor potential cation channel C4 beta), mouse. Nature of the assay: positive allosteric modulators of mouse TRPC4, confirmation, cell-based, second round, Fluo-4, HEK293 TRPC4beta/mu-opioid, 1 µM (AID 2554;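 active = primary screen hit whose fluorescence ratio, in both repeats, exceeds the weak agonist control mean by 3 SD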). The note with it: DAMGO EC20, Fluo-4 calcium flux, at 1 µM; hits give high values.
Assay [4] concerns TRPC4 beta (transient receptor potential cation channel C4), mouse. Nature of the assay: positive allosteric modulators of mouse TRPC4, confirmation, cell-based, Fluo-4, HEK293 TRPC4beta/mu-opioid (AID 2555;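 active = primary screen hit whose calcium fluorescence ratio, in both repeats, exceeds the weak agonist control mean by 3 SD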). The following applies: DAMGO EC20, Fluo-4 calcium flux, at 10 µM; hits give high values.
The target in assay [5] is Short transient receptor potential channel 4 (Mus musculus) (UniProt Q9QUQ5). Briefly: inhibitors of mouse TRPC4 channel, confirmation, cell-based, Fluo4, HEK293 TRPC4beta/mu-opioid (AID 2636). The note with it: DAMGO, Fluo4 calcium flux, at 10 µM; hits give high values.
Chain of Short transient receptor potential channel 4 (Mus musculus) (Q9QUQ5 whole entry, looked up): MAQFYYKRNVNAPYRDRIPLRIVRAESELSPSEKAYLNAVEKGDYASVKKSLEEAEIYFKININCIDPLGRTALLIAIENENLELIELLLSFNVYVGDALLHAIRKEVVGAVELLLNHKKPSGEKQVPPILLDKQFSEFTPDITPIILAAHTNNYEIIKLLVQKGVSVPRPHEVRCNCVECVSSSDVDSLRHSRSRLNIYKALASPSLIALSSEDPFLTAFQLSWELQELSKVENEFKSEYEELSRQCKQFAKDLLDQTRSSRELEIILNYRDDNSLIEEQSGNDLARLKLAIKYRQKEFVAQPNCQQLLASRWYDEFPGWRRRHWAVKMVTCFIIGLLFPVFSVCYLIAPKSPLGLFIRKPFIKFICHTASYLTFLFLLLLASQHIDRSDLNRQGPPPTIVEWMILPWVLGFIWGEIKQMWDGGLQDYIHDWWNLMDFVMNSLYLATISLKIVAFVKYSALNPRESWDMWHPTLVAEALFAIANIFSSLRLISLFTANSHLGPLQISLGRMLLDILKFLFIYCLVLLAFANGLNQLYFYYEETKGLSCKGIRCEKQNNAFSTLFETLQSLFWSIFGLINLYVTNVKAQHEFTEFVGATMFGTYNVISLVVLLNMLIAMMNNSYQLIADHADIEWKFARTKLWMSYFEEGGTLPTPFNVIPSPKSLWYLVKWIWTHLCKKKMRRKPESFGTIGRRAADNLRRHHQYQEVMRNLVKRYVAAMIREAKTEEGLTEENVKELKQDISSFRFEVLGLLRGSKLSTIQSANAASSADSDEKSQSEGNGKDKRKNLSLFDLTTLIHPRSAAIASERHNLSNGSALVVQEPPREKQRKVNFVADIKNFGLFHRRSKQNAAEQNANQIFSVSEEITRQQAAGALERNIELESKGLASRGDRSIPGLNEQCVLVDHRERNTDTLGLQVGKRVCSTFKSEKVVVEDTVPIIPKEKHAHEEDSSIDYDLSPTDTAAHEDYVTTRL
The target is the same in assay [6]. Briefly: inhibitors of mouse TRPC4 channel, confirmation, cell-based, second round, Fluo4, HEK293 TRPC4beta/mu-opioid, 1 µM (AID 2637;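 active = calcium signal ratio cut to more than 3 SD under the fully stimulated control mean yet still positive, in both repeats and the primary screen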;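 for inhibition: percent of integrated ratio relative to wells lacking test compound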). The note with it: Fluo4 calcium flux, DAMGO, at 1 µM; hits give high values.
Assay [7] shares this target. Nature of the assay: mouse TRPC4 channel activators, dose response, cell-based, HEK293 TRPC4/mu-opioid, Fluo-4 calcium (AID 434937;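 active = primary screen activator hit with a dose response curve and TRPC4 channel activation at any tested dose; inactive = no activation, no dose response, or not a primary hit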).
Assay [8] shares this target. Briefly: TRPC4 positive allosteric modulators, dose response, cell-based, HEK293 TRPC4/mu-opioid, Fluo-4 calcium, EC20 DAMGO (AID 434941;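 active = earlier screen potentiator hit that boosts the TRPC4 ion channel at some dose, with a dose response; inactive = no potentiation, no dose response, or not a prior hit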;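 note: calcium entry triggered by an EC20 dose of DAMGO at the co-expressed mu-opioid receptor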).
Assay [9] concerns the target Short transient receptor potential channel 6 (Mus musculus) (UniProt Q61143). Briefly: inhibition of mouse TRPC6 channel, confirmation, selectivity assay for TRPC4 inhibitor project, cell-based, HEK293, membrane potential dye, duplicate (AID 434948;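 active = active in primary screen and both duplicates, each dropping signal beyond three positive-control SD with fluorescence still positive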). The note with it: HEK293 TRPC6, membrane potential dye fluorescence, at 10 µM, stimulated with maximal-effect acetylcholine; hits give high values.

For assay [10] the target is unchanged. Briefly: activation of mouse TRPC6 channel, confirmation, selectivity assay for TRPC4 activator project, cell-based, HEK293, membrane potential dye, duplicate (AID 434950;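 active = membrane potential signal rise above negative control mean plus 3 SD in both duplicates, also active in the earlier TRPC4 screen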). The note with it: HEK293 TRPC6, membrane potential fluorescence, at 10 µM; hits give high values.
Assay [11] shares this target. Nature of the assay: TRPC6 potentiation by TRPC4 potentiator hits, confirmation, selectivity assay for TRPC4 potentiator project, HEK293 cells, membrane potential dye, duplicate (AID 434952;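 active = compound raising the membrane signal above positive-control mean plus 3 SD in both repeats, and a primary screen hit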). The following applies: HEK293 TRPC6, membrane potential dye fluorescence, at 10 µM, maximal acetylcholine added after compound; hits give high values.
Assay [12] concerns the target Short transient receptor potential channel 4 (Mus musculus) (UniProt Q9QUQ5). Briefly: calcium flux activators in TRPC4/5HT1a cells, counter-screen for TRPC4 activator project, cell-based, second counter screen, HEK293 TRPC4/5HT1a, Fluo-4 (AID 434977;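 active = calcium signal rise above buffer-control mean plus 5 SD in both duplicates, and also a hit in the primary screen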). The following applies: Fluo-4 calcium flux, at 10 µM; hits give high values.
A short description of assay [13]: calcium flux inhibitors in TRPC4/5HT1a cells, confirmation, counter-screen for TRPC4 inhibitor project, cell-based, second counter screen, HEK293 TRPC4/5HT1a, Fluo-4 (AID 434978;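 active = primary screen active whose calcium signal fell more than 3 SD beyond the full-serotonin control mean in both duplicate plates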;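 for Outcome: serotonin given first at submaximal then at maximal dose after compound preincubation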). The note with it: Fluo-4 calcium flux, at 10 µM, serotonin added to trigger calcium flux; hits give high values.
Assay [14] relates to TRPC4 (mouse), co-expressed with 5HT1a in HEK293. Briefly: calcium flux potentiators in TRPC4/5HT1a cells, confirmation, counter-screen for TRPC4 potentiator project, cell-based, second counter screen, HEK293 TRPC4/5HT1a, Fluo-4 (AID 434979;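 active = signal rise over 3 SD above mean of control wells given weak agonist, in both repeats and first screen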). The following applies: Fluo-4 calcium flux, at 10 µM, serotonin added at its EC20 dose; hits give high values.
Assay [15] can be described thus: calcium flux activation in mu-opioid HEK293 cells, confirmation, counter-screen for TRPC4 activator project, cell-based, HEK293 mu-opioid receptor line (AID 449723;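 active = hit in primary screen, with calcium signal over 5 SD above buffer well mean in both duplicates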;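 note: counter screen cells carry the mu-opioid receptor alone and lack TRPC4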). The following applies: Fluo-4 calcium fluorescence, at 10 µM; hits give high values.
Assay [16] can be described thus: calcium flux enhancement in mu-opioid HEK293 cells, confirmation, counter-screen for TRPC4 allosteric potentiator project, cell-based, HEK293 mu-opioid receptor line (AID 449724;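 active = calcium signal rise more than 3 SD above the low-dose agonist control mean, in both duplicate plates and the primary screen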;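 note: HEK293 cells carrying mu-opioid receptor only with no TRPC4 channel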). The note with it: Fluo-4 calcium flux, at 10 µM, compound added before EC20 DAMGO stimulus; hits give high values.

SMILES strings stand for the structures. For part of these data: Results with a measured potency or affinity are listed apart. Calls of active or inactive are those of the source.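 Rule for the calls, unless noted: active = calcium signal cut by more than 3 SD below the full-agonist control yet still positive, in both repeats and the earlier primary screen; inactive = the rest.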

Chain of Short transient receptor potential channel 6 (Mus musculus) (Q61143 whole entry, looked up): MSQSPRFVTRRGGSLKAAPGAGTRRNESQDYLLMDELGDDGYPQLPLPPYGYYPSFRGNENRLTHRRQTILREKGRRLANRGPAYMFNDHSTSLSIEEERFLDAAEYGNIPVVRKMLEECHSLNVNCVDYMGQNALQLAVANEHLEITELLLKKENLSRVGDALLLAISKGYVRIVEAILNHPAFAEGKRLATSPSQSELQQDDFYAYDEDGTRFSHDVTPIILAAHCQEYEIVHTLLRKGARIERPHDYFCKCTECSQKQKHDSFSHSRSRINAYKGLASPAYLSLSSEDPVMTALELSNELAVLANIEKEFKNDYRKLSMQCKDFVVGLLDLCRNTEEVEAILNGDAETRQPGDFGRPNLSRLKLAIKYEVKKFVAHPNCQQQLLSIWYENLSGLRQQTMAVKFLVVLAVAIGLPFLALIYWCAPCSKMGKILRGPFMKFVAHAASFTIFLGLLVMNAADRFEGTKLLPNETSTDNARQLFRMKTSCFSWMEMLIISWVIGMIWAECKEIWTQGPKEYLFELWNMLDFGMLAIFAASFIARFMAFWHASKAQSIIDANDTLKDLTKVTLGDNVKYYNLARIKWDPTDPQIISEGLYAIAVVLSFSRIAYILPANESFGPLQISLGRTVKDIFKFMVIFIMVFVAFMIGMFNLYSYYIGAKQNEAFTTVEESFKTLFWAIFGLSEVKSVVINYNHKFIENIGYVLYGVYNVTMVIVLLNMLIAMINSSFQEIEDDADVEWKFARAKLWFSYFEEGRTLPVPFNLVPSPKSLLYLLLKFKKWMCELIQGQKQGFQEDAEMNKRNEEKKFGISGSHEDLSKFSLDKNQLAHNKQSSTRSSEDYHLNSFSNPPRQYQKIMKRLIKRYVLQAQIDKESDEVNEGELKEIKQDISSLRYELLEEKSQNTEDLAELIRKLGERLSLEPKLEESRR

As for `Cc1c(CCOC(=O)c2ccc([N+](=O)[O-])cc2)sc[n+]1CC(=O)c1ccccc1`, the result in [1], in assay [2], in assay [3], in assay [4], in assay [6] and in assay [7] was inactive. For the same compound, the outcome in [8], in [9], in assay [10], in assay [11], in assay [12] and in assay [14] was inactive. Besides, the result in [15] and in [16] was inactive. The inhibition was 92% (active) in [5] and 42.9% (active) in assay [13].
For the compound `O=C(C[n+]1cccc(CNC(=O)c2ccc(OC(F)F)cc2)c1)Nc1ccc(SC(F)F)cc1`, the result in [1], in assay [2], in [3], in [4], in assay [6] and in [7] was inactive. The outcome in [8], in assay [9], in [10], in assay [11], in assay [12] and in assay [13] was inactive. Also, the result in assay [14], in assay [15] and in assay [16] was inactive. In assay [5], the inhibition was 94% (active).
With `CC1CCN(CCOCCOc2ccccc2-c2ccccc2)CC1`, the result in assay [1], in [2], in [3], in assay [4], in assay [7] and in assay [8] was inactive. In addition, the compound was classed as inactive in assay [9], in [10], in [11], in assay [12], in assay [14] and in assay [15]. Besides, the result in assay [16] was inactive. The values for the inhibition in assay [5], in assay [6] and in [13] were 101% (active), 57% (active) and 28.2% (active), respectively.
As to `COc1cccc(C(=O)C2CCCN(Cc3cccn3-c3ccccn3)C2)c1` (stereo not given), the result in [1], in [2], in assay [3], in assay [4], in [6] and in assay [7] was inactive. Moreover, the outcome in assay [8], in assay [10], in assay [11], in assay [12], in assay [14] and in [15] was inactive. Besides, the outcome in [16] was inactive. For the same compound, the inhibition is 44% (active) in [5], 38% (active) in [9] and 35.6% (active) in [13].
As for `CCc1ccccc1NC(=S)N(CCCN(C)C)Cc1cc2cc3c(cc2[nH]c1=O)OCO3`, the outcome in assay [1], in [2], in assay [3], in assay [4], in [7] and in [8] was inactive. In addition, the compound was classed as inactive in [9], in assay [10], in [11], in [12], in assay [14] and in assay [15]. Besides, the outcome in assay [16] was inactive. The inhibition in assay [5] was 94% (active); in assay [6], 92% (active); in [13] it was 19.9% (active).
As for `Cc1ccc2nc3c(c(N)c2c1)CCN3C`, the outcome in [1], in assay [2], in [3], in assay [4], in [7] and in assay [8] was inactive. In addition, the result in [10], in [11], in [12], in assay [14], in [15] and in [16] was inactive. In addition, the inhibition is 90% (active) in assay [5], 51% (active) in assay [6], 35.5% (active) in [9] and 15.4% (active) in assay [13].
In the case of `O=C(c1ccc(Cl)c(Cl)c1)N(Cc1ccco1)c1ccc(O)cc1`, the result in assay [1], in assay [2], in assay [3], in assay [4], in assay [6] and in [7] was inactive. For the same compound, the outcome in assay [8], in assay [9], in assay [10], in assay [11], in assay [12] and in [14] was inactive. Further, the result in assay [15] and in [16] was inactive. Moreover, the inhibition in assay [5] is 94% (active); in [13], 32% (active).
With `Cc1ccccc1CN1CCCC(C(=O)Nc2ccccc2Oc2cccnc2)C1` (stereo not given), the result in assay [1], in [2], in assay [3], in assay [4], in assay [7] and in assay [8] was inactive. Also, the outcome in assay [9], in [10], in [11], in assay [12], in [14] and in [15] was inactive. The outcome in assay [16] was inactive. The inhibition in assay [5] was 88% (active); in assay [6], 51% (active); in assay [13], 39.9% (active).
With `CCOc1cccc(CNCCO)c1OCc1ccc(Cl)cc1`, the outcome in [1], in assay [2], in [3], in [4], in [6] and in assay [7] was inactive. For the same compound, the result in assay [8], in [9], in assay [10], in assay [11], in assay [12] and in [14] was inactive. The result in [15] and in [16] was inactive. Further, the inhibition in [5] was 92% (active); in assay [13] it was 26.5% (active).
`COc1ccc(NC(=O)c2cccc(N3C(=O)C4CC=C(C)CC4C3=O)c2)c(OC)c1` (stereo not given): the result in assay [1], in assay [2], in [3], in [4], in assay [6] and in assay [7] was inactive. Besides, the result in assay [8], in assay [9], in assay [10], in [11], in assay [12] and in assay [13] was inactive. Also, the outcome in assay [14], in assay [15] and in assay [16] was inactive. The inhibition in [5] was 75% (active).
Regarding `COc1ccc(OC)c(Nc2cc(-c3ccccc3)nc(N)n2)c1`, the result in [1], in assay [2], in assay [3], in assay [4], in assay [7] and in [8] was inactive. For the same compound, the result in assay [10], in [11], in [12], in assay [14], in assay [15] and in assay [16] was inactive. Further, the inhibition in assay [5] was 100% (active); in [6] it was 49% (active); in assay [9] it was 55.5% (active); in [13], 37.9% (active).
In the case of `CC(=O)OCCCN1C(=O)c2cccc3cc(Br)cc(c23)C1=O`, the result in [1], in assay [2], in [3], in assay [4], in [7] and in assay [8] was inactive. Further, the compound was classed as inactive in assay [9], in [10], in [11], in assay [12], in assay [14] and in assay [15]. Besides, the outcome in assay [16] was inactive. In addition, the inhibition in [5] was 96% (active); in [6] it was 55% (active); in assay [13], 14.5% (active).
For the compound `CCOc1ccccc1-n1c(SCC(=O)Nc2nccs2)nnc1-c1ccoc1C`, the outcome in assay [1], in assay [2], in assay [3], in [4], in assay [7] and in assay [8] was inactive. Besides, the result in assay [9], in [10], in assay [11], in assay [12], in [13] and in assay [14] was inactive. The result in assay [15] and in [16] was inactive. In addition, the inhibition in assay [5] is 52% (active); in assay [6], 44% (active).
For `O=C(C1CCN(CC2CC=CCC2)CC1)N(CCc1ccccc1)Cc1ccccc1` (stereo not given), the outcome in assay [1], in [2], in assay [3], in assay [4], in [6] and in [7] was inactive. Further, the outcome in assay [8], in assay [10], in assay [11], in [12], in [14] and in [15] was inactive. The outcome in assay [16] was inactive. For the same compound, the inhibition in assay [5] was 53% (active); in assay [9], 32.5% (active); in [13], 40.1% (active).
As for `OCCNc1nc(NCc2ccccc2)c2ccccc2n1`, the result in [1], in [2], in [3], in assay [4], in [7] and in [8] was inactive. Further, the outcome in assay [9], in assay [10], in assay [11], in assay [12], in assay [14] and in assay [15] was inactive. Also, the outcome in [16] was inactive. The results for the inhibition in assay [5], in [6] and in assay [13] were 96% (active), 61% (active) and 21.4% (active), respectively.
